# Rows were chosen to be rich in hits. Some 0.83% of all compounds tested hit in one or more screens of this group.
# MRP1 act: activates MRP-1 | AID 799 | 140,000 compounds, 0.61% hits | H69AR cells + doxorubicin, viability rescue, CellTiter-Glo | viability increase, % at 10 µM;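 active means viability gain under doxorubicin at or above a set limit, the compound median plus 3 SD, cut at about 4.7% in these data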;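 further: MRP-1 overexpressing cells given doxorubicin 25 µM after compound pretreatment; 18-22 h compound pretreatment then 72 h with doxorubicin before readout; 0% = doxorubicin-only wells and 100% = vehicle-treated cells without doxorubicin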
# Smad3 inh: inhibitors of human Smad3 transcription factor binding. TR-FRET Smad3/Dy647-FoxH1 peptide binding, europium anti-His. 88,000 compounds, 0.29% hits. inhibition, % at 25 µM;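 active means compounds that reduce the energy-transfer binding signal between the protein and its labelled peptide by more than half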;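 further: 0% = Smad3 plus labelled peptide maximal FRET and 100% = peptide-only background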
# Target sequence (P84022 whole entry, looked up): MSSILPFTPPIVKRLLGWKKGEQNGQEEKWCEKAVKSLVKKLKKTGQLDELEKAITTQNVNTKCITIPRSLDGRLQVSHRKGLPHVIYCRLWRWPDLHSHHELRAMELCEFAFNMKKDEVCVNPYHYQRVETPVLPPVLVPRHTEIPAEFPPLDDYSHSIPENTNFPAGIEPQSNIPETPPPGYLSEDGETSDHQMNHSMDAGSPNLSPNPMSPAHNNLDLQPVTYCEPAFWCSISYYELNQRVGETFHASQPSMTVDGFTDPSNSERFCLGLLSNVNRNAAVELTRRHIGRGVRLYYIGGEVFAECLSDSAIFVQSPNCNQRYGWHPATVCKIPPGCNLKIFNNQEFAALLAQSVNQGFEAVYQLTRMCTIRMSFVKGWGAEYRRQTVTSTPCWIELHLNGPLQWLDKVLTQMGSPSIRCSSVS
# Calb biofilm kill: kills Candida albicans biofilms | C. albicans biofilm + clotrimazole, Alamar Blue | 85,000 compounds, 0.14% hits | inhibition, % at 6 µM;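 active means inhibition above 20%; inactive means inhibition below 20%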;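 further: preformed 24 hr biofilms exposed to compound for 48 hr; 0% = biofilm without compound and 100% = blank killed by clotrimazole plus chlorhexidine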
# MRP resist rev: MRP-mediated drug resistance reversal | H69AR cells + 2 uM doxorubicin, CellTiter-Glo, 72 h | differential viability (reversal), % at 10 µM | 85,000 compounds, 0.04% hits | AID 602;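 active means viability drop by adding the cancer drug above about 55%, with treated viability meeting a 40% cutoff, limit read from the data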;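 further: viability without doxorubicin minus viability with 2 µM doxorubicin for each compound; larger differential means the compound sensitizes cells more to doxorubicin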
# Starred values were filed as active, the others as inactive; nt = no result given; [ ] = dose if it differs, or a comment.
SMILES,MRP1 act,Smad3 inh,Calb biofilm kill,MRP resist rev
Nc1[nH]c(=O)nc2c1ncn2[C@H]1O[C@H](CO)[C@@H](O)[C@@H]1O,nt,-6,nt,nt
CCOc1cc(/C=C2\SC(=Nc3ccccc3)N(c3ccccc3)C2=O)ccc1OCC(=O)O,5.9*,nt,nt,nt
Cc1nnc(NC(=O)C2COc3ccccc3O2)s1 (stereo not drawn),2,-6,-1,6
O=C(c1ccc(NC2=NC3CS(=O)(=O)CC3S2)cc1)N1CCc2ccccc2C1 (stereo not drawn),0,-3,29*,9
O=P(O)(O)O[C@@H]1O[C@H](CO)[C@@H](O)[C@H](O)[C@H]1O,nt,5,nt,nt
O=c1[nH][nH]c(=S)c(=O)[nH]1,nt,52*,nt,nt
CCN(CC)S(=O)(=O)c1cccc(NC(=O)C(=O)c2c(-c3ccccc3)cc3ccccn23)c1,4,nt,nt,nt
CCCC(=O)NC(=S)Nc1ccc(C(C)=O)cc1,11*,nt,nt,nt
CCCNC(=O)N1CCN(S(=O)(=O)c2ccc(C)c(C)c2)CC1,nt,2,20*,18
CCCCC1CC(CSc2ncn[nH]2)OC1=O (stereo not drawn),1,-2,9,3
O=C(O)[C@@H]1[C@H]2O[C@H]([C@@H](Br)[C@H]2Br)[C@@H]1C(=O)O,nt,0,nt,nt
CCOC(=O)c1c(N)sc(-c2ccccc2)c1C,-2,-14,0,13
CSc1cccc(NC(=O)CN(c2cccc(C)c2)S(C)(=O)=O)c1,-4,3,-2,-3
CC(=O)c1cccc(NC(=O)CN(c2ccccc2)S(C)(=O)=O)c1,0,58*,5,6
CC(C)Cc1nnc(NC(=O)CSc2ncn[nH]2)s1,5.3*,2,9,13
N=C(N)SCc1ccc(Cl)cc1Cl,5.2*,nt,nt,nt
Cc1ccnc(NC(=O)COc2ccc3oc4c(c3c2)CCCC4)c1,5.2*,nt,nt,nt
Cc1ccccc1N=C(NOCc1ccc(Cl)cc1Cl)c1nonc1N,1,12,5,0
O=S1(=O)N[C@H]2CC[C@H]3NS(=O)(=O)N[C@H]4CC[C@@H](N1)N4S(=O)(=O)N23,nt,24,nt,nt
COc1ccc(C2C(C(=O)Nc3cccc(C)n3)CCC(=O)N2c2ccc(OC)cc2)cc1 (stereo not drawn),13*,3,5,13
N#Cc1nc(COc2ccccc2)oc1N1CCCC1,5.0*,nt,nt,nt
CCN(CC)CCOC(=O)c1c(C)oc2ccc(O)cc12,0,-10,3,-2
CC1CC(C)CN(C(=S)Nc2ccc(SC(F)F)cc2)C1 (stereo not drawn),5.0*,nt,nt,nt
N#CCCNC(=O)Cn1c(COc2ccc(Cl)cc2)nc2ccccc21,5.6*,nt,nt,nt
CC(C)[C@@]12CC[C@]3(CC[C@@H]4[C@](C)(CCC[C@@]4(C)C(=O)O)[C@@H]3C1)[C@@H](CN)C2,nt,15,nt,nt
SMILES,MRP1 act,Smad3 inh,Calb biofilm kill,MRP resist rev
CC(C)CCNC(=O)C(c1cccnc1)N(Cc1ccccc1)C(=O)Cn1nnc2ccccc21 (stereo not drawn),nt,9,6,5
c1ccc2c[n+](CCCC[n+]3ccc4ccccc4c3)ccc2c1,nt,51*,nt,nt
Cc1ccc(C2=Nc3ccccc3S[C@@H](c3cccc([N+](=O)[O-])c3)C2)cc1,nt,0,nt,nt
CCN1CNC(=S)N(c2cccc(C)c2C)C1,0,96*,6,-6
CCN(CC)S(=O)(=O)c1cccc(C(=O)c2c(C)cc3ccccn23)c1,4.8*,nt,nt,nt
CN1CCC[C@H]1c1cccnc1.O=C(O)c1ccccc1O.O=C([OH2+])c1ccccc1O.O=C([OH2+])c1ccccc1O.[Mn+2],nt,-10,nt,nt
O=C(c1cccc(S(=O)(=O)N2CCCC2)c1)N1CCN(c2ccccc2)CC1,-2,-12,-3,0
O=C(O)c1ccc(Cc2ccccc2C(=O)O)cc1,nt,7,nt,nt
Cc1ccc(C(=O)NN2C(=O)/C(=C/c3cn(C)c4ccccc34)SC2=S)cc1,-4,nt,nt,nt
C/C(=N\NC1=NCCN1)c1cn(C2=NCCN2)nc1C,nt,93*,nt,nt
CC1=C(C(=O)OCC(C)C)C(c2cccc(F)c2)N2C(=O)C(C)SC2=N1 (stereo not drawn),1,0,3,-6
CC(C)=C[C@H]1[C@H](C(=O)Oc2ccccc2C(C)C)C1(C)C,nt,-19,nt,nt
O=C(C(Cc1ccccc1)n1cccc1)N1CCCCCC1 (stereo not drawn),-3,6,21*,32
CNC/C(Cl)=N/S(=O)(=O)c1ccc(C)cc1,nt,-1,nt,nt
Cc1cc(C)n2nc(C(=O)Nc3nnc(C4CC4)s3)nc2n1,5.2*,-12,4,8
CCOC(=O)c1c(-c2ccc(C)o2)csc1NC(=O)CSc1ncn[nH]1,6.8*,0,5,3
Nc1nonc1-c1noc(CCCOc2ccc(Cl)cc2Cl)n1,-1,9,10,2
Cc1ccccc1CN1CCNC(=O)C1CC(=O)O (stereo not drawn),0,5,28*,17
CCn1c(COc2ccccc2)nnc1SCC(=O)C(C)(C)C,0,59*[fluorescence artefact?],6,1
Cc1ccccc1S(=O)(=O)O[C@@H]1NS(=O)(=O)c2ccccc21,nt,-1,nt,nt
N#C/C(=N\Nc1ccc(S(=O)(=O)N2CCCCC2)cc1)C(N)=S,-2,nt,nt,nt
Cc1ccc(/C=C2\SC(=S)N(CCC(=O)NNS(=O)(=O)c3ccc(C)cc3)C2=O)cc1,5.7*,nt,nt,nt
COc1ccc(N2CCN(c3oc(COc4ccc(Cl)cc4)nc3C#N)CC2)cc1,5.8*,nt,nt,nt
O=C(O)CSc1ncn[nH]1,-1,15,6,-15
S=C(c1ccc(-c2ccccc2Cl)o1)N1CCCCC1,5.3*,nt,nt,nt
SMILES,MRP1 act,Smad3 inh,Calb biofilm kill,MRP resist rev
Cc1ccc(C(=O)NNC(=O)c2ccc(SCC3CCCO3)c([N+](=O)[O-])c2)cc1 (stereo not drawn),8.2*,3,2,4
CC(C)(S)[C@H](N)C(=O)O,nt,6,nt,nt
Cc1ccc(-c2nc3nc4ccccc4nc3n2Cc2ccco2)cc1,-2,64*,3,-21
CC(Sc1nc2ccccc2s1)C(=O)Nc1nnc(C(C)C)s1 (stereo not drawn),-1,-17,13,-2
Cc1n[nH]c(C)c1S(=O)(=O)N1CCCC(C(=O)NCc2ccccc2Cl)C1 (stereo not drawn),-3,nt,5,3
O=C(CCSCCc1ccccn1)Nc1ccc(Cl)cn1,-3,54*[fluorescence artefact?],5,16
CCc1ccc(CCC(=O)O)nc1,nt,-8,nt,nt
O=C1Oc2ccccc2C(=O)/C1=C/N1C(=O)N/C(=C\c2ccccc2O)C1=O,nt,1,nt,nt
Cn1c(C(=O)NCc2cccs2)cc2oc3ccccc3c21,4,nt,nt,nt
COc1ccc(C2CC(c3ccc(Br)cc3)Nc3nc(N)nn32)cc1 (stereo not drawn),1,9,8,12
Cc1cc(C)nc(NN2C(=O)/C(=C/c3ccccc3)SC2=S)n1,9.7*,nt,nt,nt
O=C(NCC1CCCO1)c1ccc(COCC(F)(F)C(F)F)cc1 (stereo not drawn),0,13,3,2
O=C(NNC(=O)c1cccc(S(=O)(=O)N2CCN(c3ccccc3)CC2)c1)c1ccc(Cl)cc1,10*,nt,nt,nt
O=C(O)[C@@H]1[C@H](C(=O)O)[C@@H](C(=O)O)C[C@H]1C(=O)O,nt,11,nt,nt
CCC(=O)OCN1C(=O)C=CC1=O,nt,32,nt,nt

# Source: PubChem BioAssay
